{
  "source": "PubChem BioAssay AID435006",
  "about": "(Sanford-Burnham Center for Chemical Genomics, 2010)",
  "note": "Screen size: about 1,300 compounds; about 1,100 (85%) were called active. Cut-off read from the data, not from the text of the source: active = inhibition above about 48%; inactive = the rest. So high a share suggests a set chosen from earlier hits. These entries were drawn from the full list.",
  "data": [
    {"assay": "yeast-expressed human NALP3 blockade – luminescence, single concentration, confirmation (AID 435006)", "settings": "yeast expressing human NALP3, luminescence; at 10 µM; active compounds read high", "values": [
      {"compound": "O=C(COc1ccccc1F)Nc1nc(-c2ccccn2)cs1", "inhibition": "55.5% (active)"},
      {"compound": "Cc1ccc(O)c(NC(=O)c2cc(-c3ccco3)on2)c1", "inhibition": "76% (active)"},
      {"compound": "O=C(CC(O)(C(F)(F)F)C(F)(F)F)Nc1ccc(Cl)c(Cl)c1", "inhibition": "97.9% (active)"},
      {"compound": "Nc1c(-c2cccc(Cl)c2)cnn1-c1cccc([N+](=O)[O-])c1", "inhibition": "61.2% (active)"},
      {"compound": "CC(=O)[C@@]12O[C@@H]1C[C@H]1[C@@H]3CC[C@H]4C[C@@H](O)CC[C@]4(C)[C@H]3CC[C@@]12C", "inhibition": "71.5% (active)"},
      {"compound": "CCSc1nc2sc3c(c2c(=O)n1-c1ccc(C)cc1)CCN(C)C3", "inhibition": "69.4% (active)"},
      {"compound": "O=[N+]([O-])/C=C/c1ccc2c(ccn2Cc2ccccc2)c1", "inhibition": "78.7% (active)"},
      {"compound": "O=C1CSC(=S)N1c1ccc(O)cc1", "inhibition": "83.8% (active)"},
      {"compound": "CC(=NCc1ccc2c(c1)OCO2)C1=C(O)c2ccccc2C1=O", "inhibition": "67.5% (active)"},
      {"compound": "Cc1ccnc(Nc2nc3ccccc3s2)n1", "inhibition": "73% (active)"},
      {"compound": "COc1ccccc1C(=O)Nc1ccc(NC(=O)c2ccco2)c(C)c1", "inhibition": "60.8% (active)"},
      {"compound": "O=C(CSc1ccc(-c2ccc(-n3cccn3)cc2)nn1)Nc1ccc([N+](=O)[O-])cc1", "inhibition": "41% (inactive)"},
      {"compound": "Cc1ccc2cccc(S(=O)(=O)N3CCN(c4ccccc4F)CC3)c2n1", "inhibition": "65.9% (active)"},
      {"compound": "Cc1ccc(OCc2nc(C#N)c(N3CCCC3)o2)cc1", "inhibition": "48.9% (active)"},
      {"compound": "COc1ccc(OCc2nnc3n2N=C(c2ccccc2)C(CC(=O)O)S3)cc1", "note": "(centres undefined)", "inhibition": "16.8% (inactive)"},
      {"compound": "Oc1c(Cl)cc(Cl)c(Cl)c1Cc1c(O)c(Cl)cc(Cl)c1Cl", "inhibition": "99% (active)"},
      {"compound": "CC(C)C(=O)N1CCN(CCN=CC2=C(O)CC(c3ccco3)CC2=O)CC1", "note": "(centres undefined)", "inhibition": "74.3% (active)"},
      {"compound": "CCCc1nc2c(c(=O)c3ccccc3n2C)c(=O)n1C1CCCCCC1", "inhibition": "30.2% (inactive)"},
      {"compound": "CC1(C)CCSC(/C=C/c2ccccc2)=N1", "inhibition": "87.4% (active)"},
      {"compound": "N#Cc1nc(Cc2ccccc2)oc1NCCc1ccccc1", "inhibition": "48.6% (active)"},
      {"compound": "N#Cc1nc(COc2ccc(Cl)cc2)oc1N1CCCC1", "inhibition": "30.3% (inactive)"},
      {"compound": "Cc1ccc(OCc2nc3ccccc3n2C)cc1", "inhibition": "78.3% (active)"},
      {"compound": "O=C(NCc1ccc2c(c1)OCO2)c1c(O)nc2sccn2c1=O", "inhibition": "75.2% (active)"},
      {"compound": "O=C(CSc1ncnc2c1oc1ccccc12)NC1CCCC1", "inhibition": "67.6% (active)"},
      {"compound": "CCCNc1ncnc2sc(C)c(C)c12", "inhibition": "60.5% (active)"},
      {"compound": "CC1CC2=C(CC1/C=N/NC(N)=S)C(C)(C)CCC2", "note": "(centres undefined)", "inhibition": "-1.3% (inactive)"},
      {"compound": "Cc1cc(C)c(/C=C2\\C(=O)Nc3ccccc32)[nH]1", "inhibition": "51.8% (active)"},
      {"compound": "Oc1ccc(Br)cc1/C=N/Nc1ccccn1", "inhibition": "66.3% (active)"},
      {"compound": "Cc1c(C(=O)N2CCCc3ccccc32)oc2ccccc12", "inhibition": "47.6% (inactive)"},
      {"compound": "O=C(Oc1c(-c2ccco2)oc2ccccc2c1=O)c1cccnc1", "inhibition": "78.3% (active)"},
      {"compound": "CC(C)n1c(COc2ccccc2)nc2ccccc21", "inhibition": "70% (active)"},
      {"compound": "Cc1cc(C)nc(NC(=O)Nc2ccccc2C(F)(F)F)n1", "inhibition": "68.8% (active)"},
      {"compound": "Cc1ccc(-c2nn(C(C)(C)C)c3ncnc(N)c23)cc1", "inhibition": "86.7% (active)"},
      {"compound": "CCc1cc(C(=O)Nc2nnc(C3CC3)s2)sc1C", "inhibition": "60.8% (active)"},
      {"compound": "CCCN(CC1CC1)C(=S)NC(=O)c1ccccc1Br", "inhibition": "47.1% (active)"},
      {"compound": "Fc1ccccc1-c1cc2cc3c(cc2cn1)OCO3", "inhibition": "51.1% (active)"},
      {"compound": "COc1ccccc1OCc1nc2ccccc2s1", "inhibition": "47.1% (active)"},
      {"compound": "Cc1cc(C(=O)COc2ccc(Br)cc2F)c(C)n1C1CC1", "inhibition": "54.5% (active)"},
      {"compound": "O=C(Nc1ccccc1)c1cc2ccccc2[nH]1", "inhibition": "73.6% (active)"},
      {"compound": "CCN(CC)c1ccc(/C=N/Nc2nc(C)cc(C)n2)c(O)c1", "inhibition": "40.4% (inactive)"},
      {"compound": "Cc1ccc(CSc2nsc(C)c2C#N)cc1", "inhibition": "56.3% (active)"},
      {"compound": "CC(C)(c1ccccc1)c1ccc(OCCN)cc1", "inhibition": "71.8% (active)"},
      {"compound": "O=[N+]([O-])c1c(NCCO)cc(Sc2nc3ccccc3s2)c2nonc12", "inhibition": "62.6% (active)"},
      {"compound": "Cc1csc(NC(=S)Nc2cccc(Cl)c2)n1", "inhibition": "-12% (inactive)"},
      {"compound": "O=C(Nc1ccc2oc(-c3ccccc3F)nc2c1)c1ccco1", "inhibition": "82.2% (active)"},
      {"compound": "C[C@@H]1C[C@@H]2O[C@H]2/C=C\\C=C\\C(=O)Cc2c(Cl)c(O)cc(O)c2C(=O)O1", "inhibition": "72.4% (active)"},
      {"compound": "O=C(CCCN1C(=O)/C(=C\\c2ccco2)SC1=S)Nc1cccc2ccccc12", "inhibition": "52.9% (active)"},
      {"compound": "COc1cccc(/C=N/Nc2cc(C)nc(-c3ccccc3O)n2)c1O", "inhibition": "25.5% (inactive)"},
      {"compound": "CN(C)c1ccnc2sc(C(=O)c3ccccc3)c(N)c12", "inhibition": "68% (active)"},
      {"compound": "O=[N+]([O-])c1cccc(/C=N/Nc2ncc(Br)cn2)c1", "inhibition": "72.2% (active)"},
      {"compound": "Cc1cccc(NC(=S)NC(=O)c2ccc(Br)o2)c1", "inhibition": "63.5% (active)"},
      {"compound": "CCOC(=O)c1c(C)[nH]c(C(=O)COc2ccc3c(c2)OCO3)c1C", "inhibition": "47% (inactive)"},
      {"compound": "CC(C)Sc1ncnc2c1cnn2-c1ccccc1", "inhibition": "48.7% (active)"},
      {"compound": "CN=C1C=C/C(=N/N=c2\\ccn(O)cc2C)C=C1C", "inhibition": "57.2% (active)"},
      {"compound": "O=C1C=C(c2ccc(Cl)cc2)C(=O)N1Nc1ccccc1", "inhibition": "55% (active)"},
      {"compound": "COc1cc(N2C(=O)CSC2=S)cc(OC)c1OC", "inhibition": "58.7% (active)"},
      {"compound": "O=C(Nc1ccc(Oc2ccccc2)cc1)c1ccco1", "inhibition": "44.5% (inactive)"},
      {"compound": "CC(C)C(=O)Nc1ccc2c(c1)oc1ccccc12", "inhibition": "2.95% (inactive)"},
      {"compound": "O=C(Nc1ccccc1Cl)/C(Cl)=C(\\Cl)S(=O)c1ccccc1", "note": "(centres undefined)", "inhibition": "64.3% (active)"},
      {"compound": "CCc1noc(C)c1C(=O)Nc1nc2ccc(OC)cc2s1", "inhibition": "78.5% (active)"},
      {"compound": "Cn1c(=NC(=O)c2ccco2)sc2cccc(F)c21", "inhibition": "60.5% (active)"},
      {"compound": "COCCCNC(=O)/C=C/c1ccc(OCc2c(F)cccc2Cl)cc1", "inhibition": "27.1% (inactive)"},
      {"compound": "CCCCCCC12CCC(C(=O)O)(CC1)CC2", "inhibition": "66.8% (active)"},
      {"compound": "Cn1c(=O)c(C(=O)Nc2ncccn2)c(O)c2ccccc21", "inhibition": "60.5% (active)"}
    ]}
  ]
}
